From PubChem BioAssay (Tox21)
Values joined by “and” are separate entries in the source; they are usually repeats but may differ in a detail not shown here. Identical values can stand only once. Active and inactive are the calls of the source. Unless noted, calls come from the whole dose curve; as a rule, active = well fitted curve in the direction sought with a large enough effect in the repeat runs; inconclusive = weak or mixed curves; inactive = flat fitted curve, though single readings scatter.

How the values were obtained:
[1] = qHTS assay to test for compound auto fluorescence at 535 nm (green) in HEK293 cells (AID 720680)
[2] = qHTS assay to test for compound auto fluorescence at 460 nm (blue) in HEK293 cell free culture (AID 720681)
In short: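 Blue fluorescence (Ex 405/Em 460 nm, triamterene-equivalent) was read immediately after pin transfer of compound or DMSO into medium (DMEM, 10% FBS) without cells.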

[3] = qHTS assay to test for compound auto fluorescence at 535 nm (green) in HEK293 cell free culture (AID 720682)
In short: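 DMEM + 10% FBS, cell-free; cpd or DMSO pinned in; Ex485/Em535 read; output as fluorescein-equivalent signal.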

[4] = qHTS assay to test for compound auto fluorescence at 590 nm (red) in HEK293 cell free culture (AID 720683)
In short: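 Red-channel autofluorescence of compounds in culture medium (DMEM, 10% FBS), no cells, measured at 540/590 nm. Rose Bengal sodium is the reference fluorophore for equivalence.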

[5] = qHTS assay to test for compound auto fluorescence at 590 nm (red) in HepG2 cell free culture (AID 720684)
In short: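 Plate contents were MEM with 10% FBS plus test compound or DMSO, no cells. Fluorescence was recorded with 540 nm excitation and 590 nm emission.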

[6] = qHTS assay to test for compound auto fluorescence at 535 nm (green) in HepG2 cell free culture (AID 720686)
[7] = qHTS assay to test for compound auto fluorescence at 460 nm (blue) in HepG2 cells (AID 720687)
In short: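 Blue-channel autofluorescence (Ex/Em 405/460 nm, triamterene-equivalent) was measured after 1 hr compound exposure at 37 C, 5% CO2. Cells were HepG2, plated overnight at 37 C in MEM plus 10% FBS.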

[8] = biological target: Glucocorticoid receptor (Homo sapiens) (UniProt P04150); assay: qHTS assay to identify small molecule agonists of the glucocorticoid receptor (GR) signaling pathway (AID 720691; active = well fitted activation curve with a large enough effect in the signal ratio in the repeat runs, not every such curve was filed as active; inconclusive = weak or mixed curves, or effect the other way; inactive = no such curve, though single readings can be large or run the other way; the % refers to the signal ratio; note: potency is the fitted concentration of half-maximal effect)
Sequence of Glucocorticoid receptor (Homo sapiens) (P04150 whole entry, looked up): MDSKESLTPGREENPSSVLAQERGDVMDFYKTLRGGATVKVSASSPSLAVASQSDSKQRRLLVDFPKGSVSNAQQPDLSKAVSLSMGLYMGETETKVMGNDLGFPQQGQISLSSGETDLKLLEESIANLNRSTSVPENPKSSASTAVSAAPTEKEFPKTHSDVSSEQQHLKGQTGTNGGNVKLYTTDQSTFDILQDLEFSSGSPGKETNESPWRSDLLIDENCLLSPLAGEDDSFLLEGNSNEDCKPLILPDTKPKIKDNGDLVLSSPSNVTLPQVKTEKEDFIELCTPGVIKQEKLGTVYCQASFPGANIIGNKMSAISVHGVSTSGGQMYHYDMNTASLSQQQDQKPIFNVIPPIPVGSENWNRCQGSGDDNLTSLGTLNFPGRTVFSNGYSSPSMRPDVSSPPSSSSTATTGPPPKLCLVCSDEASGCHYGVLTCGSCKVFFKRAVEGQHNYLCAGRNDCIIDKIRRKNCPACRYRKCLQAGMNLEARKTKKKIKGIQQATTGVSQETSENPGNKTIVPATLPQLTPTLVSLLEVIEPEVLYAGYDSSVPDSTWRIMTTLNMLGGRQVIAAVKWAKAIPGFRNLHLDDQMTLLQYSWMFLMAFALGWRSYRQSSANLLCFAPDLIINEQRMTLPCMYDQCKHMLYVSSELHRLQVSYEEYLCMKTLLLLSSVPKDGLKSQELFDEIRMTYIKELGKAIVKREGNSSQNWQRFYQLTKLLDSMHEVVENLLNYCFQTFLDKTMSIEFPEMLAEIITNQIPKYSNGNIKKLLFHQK
In short: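 GR-bla HeLa cells carrying a GRE-driven beta-lactamase reporter, exposed to compounds for 18 h at 37 C. Reporter activation read as fluorescence after 2 h with LiveBLAzer B/G FRET substrate at room temperature.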

[9] = biological target: Glucocorticoid receptor (Homo sapiens) (UniProt P04150); assay: qHTS assay to identify small molecule antagonists of the glucocorticoid receptor (GR) signaling pathway (AID 720692; active = well fitted inhibition curve with a large enough effect in the signal ratio in the repeat runs, not every such curve was filed as active; inconclusive = weak or mixed curves, or effect the other way; inactive = no such curve, though single readings can be large or run the other way; the % refers to the signal ratio; note: potency is the fitted concentration of half-maximal effect)
In short: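 GR-bla HeLa cells carrying a GRE-driven beta-lactamase reporter received compound after 4 h plating, then dexamethasone (5 nM final). After 18 h at 37C, the FRET substrate was loaded for 2 h at room temperature and fluorescence read.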

[10] = qHTS assay to test for compound auto fluorescence at 460 nm (blue) in HepG2 cell free culture (AID 720685)
In short: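 Compound (23 nL) or DMSO pinned into cell-free MEM with 10% FBS; blue fluorescence read at 405/460 nm excitation/emission, expressed as auto-fluorescence equivalency to triamterene.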

Measured: Potency

CC(C)(Oc1ccc(Cl)cc1)C(=O)O
not listed: [10]
inactive: all other assays above

CC(=O)Nc1ccc2c(c1)Cc1cc(NC(C)=O)ccc1-2
not listed: [10]
inactive: all other assays above

CCCCCCC(C)O (stereo not drawn)
not listed: [2]
inactive: all other assays above

Nc1ccc2c(c1)C(=O)c1ccccc1C2=O
not listed: [9] | [10]
inactive: all other assays above

IC(I)I
not listed: [2]
inactive: all other assays above

Cc1ccc(C(C)(C)C)cc1
inactive: [1] | [3] | [4] | [5] | [6] | [7]

Cc1ccc(C(C)(C)C)c(O)c1
not listed: [2] | [8] | [9]
inactive: all other assays above

NCCN
not listed: [2] | [8] | [9]
inactive: all other assays above

CCCCCC1C(=O)CCC1CC(=O)OC (stereo not drawn)
not listed: [2] | [8] | [9]
inactive: all other assays above

CC(=O)Oc1c(C)c(C)c2c(c1C)CC[C@@](C)(CCC[C@H](C)CCC[C@H](C)CCCC(C)C)O2
inactive: [1] | [3] | [4] | [5] | [6] | [7]

C=C[Si](OCCOC)(OCCOC)OCCOC
not listed: [2]
inactive: all other assays above

CN(C)CCCN1c2ccccc2Sc2ccc(Cl)cc21
not listed: [2] | [8] | [9]
inactive: all other assays above

c1ccc2c(c1)ccc1cc3c(ccc4ccccc43)cc12
not listed: [2]
inactive: all other assays above

CC1(C)O[C@@H]2C[C@H]3[C@@H]4C[C@H](F)C5=CC(=O)C=C[C@]5(C)[C@@]4(F)[C@@H](O)C[C@]3(C)[C@]2(C(=O)CO)O1
active: [8] 3.8 nM and 1.2 nM
not listed: [9] | [10]
inactive: all other assays above

C1CN(SSN2CCOCC2)CCO1
not listed: [2] | [9] | [10]
inactive: all other assays above

CCCCCCCCCCCCCO
not listed: [2]
inactive: all other assays above

CC(C)(C)c1cccc(C(C)(C)C)c1O
not listed: [10]
inactive: all other assays above

OCCNCCO
not listed: [2]
inactive: all other assays above

CC1(C)OC(=O)NC1=O
not listed: [10]
inactive: all other assays above

CC(=O)O[C@]1(C(C)=O)CC[C@H]2[C@@H]3C=C(C)C4=CC(=O)CC[C@]4(C)[C@H]3CC[C@@]21C
active: [8] 51.2 nM and 61.6 nM | [9] 91 nM and 77.6 nM
not listed: [10]
inactive: all other assays above

COc1ccc(-c2coc3cc(O)cc(O)c3c2=O)cc1
not listed: [9] | [10]
inactive: all other assays above

CCOC(=O)C(C)Oc1ccc(Oc2cnc3cc(Cl)ccc3n2)cc1 (stereo not drawn)
not listed: [2] | [9]
inactive: all other assays above

Nc1ccc2c(O)cc(S(=O)(=O)O)cc2c1
inactive: [1] | [3] | [4] | [5] | [6] | [8]

CNC[C@H](O)c1ccc(O)c(O)c1
not listed: [1] | [8] | [9]
inactive: all other assays above

CC[C@]12CCCN3CCc4c(n(c5ccccc45)[C@@](O)(C(=O)OC)C1)[C@@H]32
not listed: [2]
inactive: all other assays above

CCCCCC=O
inactive: [1] | [3] | [4] | [5] | [6] | [7]

COc1ccc(C(=O)c2ccccc2O)c(O)c1
not listed: [2] | [10]
inactive: all other assays above

C=C[C@H]1CN2CC[C@H]1C[C@H]2[C@H](O)c1ccnc2ccc(OC)cc12
not listed: [2] | [8] | [9]
inactive: all other assays above

CC/C(=C(/CC)c1ccc(O)cc1)c1ccc(O)cc1
not listed: [1] | [8] | [9]
inactive: all other assays above

CN(C)/N=N/c1nc[nH]c1C(N)=O
not listed: [1]
inactive: all other assays above

C=C[C@@]1(C)CC(=O)[C@]2(O)[C@@]3(C)[C@@H](O)CCC(C)(C)[C@@H]3[C@H](O)[C@H](OC(C)=O)[C@@]2(C)O1
not listed: [1] | [9]
inactive: all other assays above

Oc1c(Cl)ccc(Cl)c1Cl
not listed: [1] | [2]
inactive: all other assays above

C=C[C@H]1CN2CC[C@H]1C[C@@H]2[C@@H](O)c1ccnc2ccc(OC)cc12
inactive: [3] | [4] | [5] | [6] | [7]

O=[Se](O)O
inactive: [2] | [3] | [4] | [5] | [6] | [7]

OC[C@H]1O[C@@H]2O[C@H]3[C@H](O)[C@@H](O)[C@@H](O[C@H]4[C@H](O)[C@@H](O)[C@@H](O[C@H]5[C@H](O)[C@@H](O)[C@@H](O[C@H]6[C@H](O)[C@@H](O)[C@@H](O[C@H]7[C@H](O)[C@@H](O)[C@@H](O[C@H]1[C@H](O)[C@H]2O)O[C@@H]7CO)O[C@@H]6CO)O[C@@H]5CO)O[C@@H]4CO)O[C@@H]3CO
not listed: [1] | [2]
inactive: all other assays above

CC(C)[N+](C)(CCOC(=O)C1c2ccccc2Oc2ccccc21)C(C)C
not listed: [1] | [10]
inactive: all other assays above

C[C@]12CC[C@@H]3c4ccc(O)cc4CC[C@H]3[C@@H]1CC[C@H]2O
active: [9] 6.27 µM
not listed: [1]
inactive: all other assays above

COc1ccc2nc(N)sc2c1
not listed: [1] | [2] | [10]
inactive: all other assays above

CCCOCCO
not listed: [1] | [2] | [10]
inactive: all other assays above

CC(=O)OC(C)C
not listed: [1] | [10]
inactive: all other assays above

NC[C@H](O)c1ccc(O)c(O)c1
not listed: [1] | [2]
inactive: all other assays above

CCCCCCCCCCCCO
not listed: [1] | [8] | [9]
inactive: all other assays above

CCO[Si](CCCNC(N)=O)(OCC)OCC
not listed: [1] | [2] | [10]
inactive: all other assays above

CC1=CC(C)(C)Nc2ccccc21
not listed: [1] | [8] | [9]
inactive: all other assays above

C/C=C/C(=O)N(CC)c1ccccc1C
not listed: [1] | [10]
inactive: all other assays above

O=C(CCCN1CCC(O)(c2ccc(Cl)cc2)CC1)c1ccc(F)cc1
not listed: [1] | [9]
inactive: all other assays above

Nc1ccc(N)c(Cl)c1
not listed: [1]
inactive: all other assays above

C=CN1CCCC1=O
inactive: [2] | [3] | [4] | [5] | [6] | [7]

Cc1ccc(S(=O)(=O)NCl)cc1
not listed: [1]
inactive: all other assays above

Nc1ccc(O)c(N)c1
not listed: [1] | [9]
inactive: all other assays above

C1COCCN1
inactive: [3] | [4] | [5] | [6] | [7]

Cc1cccc(Nc2ccccc2C(=O)O)c1C
not listed: [1] | [2]
inactive: all other assays above

O=C(O)CCCC(=O)O
not listed: [1] | [2]
inactive: all other assays above

FC(F)(F)C(Cl)Br (stereo not drawn)
not listed: [1]
inactive: all other assays above

C[C@]12CC[C@@H]3c4ccc(O)cc4CC[C@H]3[C@@H]1CC[C@@H]2O
active: [9] 4.25 µM and 2.18 µM
not listed: [1] | [8]
inactive: all other assays above

CCCCCCCCCCC(CO)CCCCCCCC (stereo not drawn)
not listed: [1]
inactive: all other assays above

C=C1C[C@H]2[C@@H]3C=C(C)C4=CC(=O)CC[C@]4(C)[C@H]3CC[C@]2(C)[C@@]1(OC(C)=O)C(C)=O
active: [8] 120 nM [inconclusive] and 14.1 nM
not listed: [1] | [10]
inactive: all other assays above
